Results filed as inconclusive are left out. A number with no mark means an inactive call. Calls of active or inactive are those of the source. Calls follow the shape of the dose curve; as a rule, active = well fitted cell-killing curve with a large enough effect; inconclusive = small, poorly fitted or top-dose-only effect; inactive = flat fitted curve, though single readings scatter. Numbered stars: 1 amine (or outer) side, 2 acyl side, 3 side chain; on linkers, the order of the positions; unused ones are H or OH. Bridge positions count the residues as written; N and C are the ends. Square brackets hold non-standard residues; d marks the D form. Peptide text beside a SMILES is read from it. * marks the point of attachment. ξ: configuration not given here. X1 = CCCCCCCCCC(=O)[C@H](C(=O)[*:2])[C@@H]1CNC(=O)[C@@H](N[*:1])CS1; Phe(3R-OH) = O=C([C@@H](N[*:1])[C@H](O[*:3])c1ccccc1)[*:2]; NMeTrp(4-OMe) = CN[C@@H](Cc1c[nH]c2cccc(OC)c12)C(=O)O; ξThr(3R)(O-yl) = C[C@@H](O[*:3])C(N[*:1])C(=O)[*:2]; NMeThr(3ξ) = CN[C@H](C(=O)O)C(C)O; NMeL = CN[C@@H](CC(C)C)C(=O)O; NMeV = CN[C@H](C(=O)O)C(C)C; ξIle = CC[C@H](C)C(N)C(=O)O; Octanoyl = CCCCCCCC(=O)*; ξV = CC(C)C(N)C(=O)O
Assay: HEK-293 Cancer Cell Toxicity qHTS against the NCATS CANVASS Library (AID 1347355); also: nearly all actives have a fitted effect of over 65% in size
Settings: HEK-293 viability, CellTiter-Glo luminescence, 72 h; series mostly up to 46.1 µM; activity change, negative = cytotoxicity: at the top concentration
Description: Natural products and their derivatives continue to be wellsprings of nascent therapeutic potential. However, many laboratories have limited resources for biological evaluation, leaving their previously isolated or synthesized compounds largely or completely untested. To address this issue, the Canvass library of natural products was assembled (https://tripod.nih.gov/canvass), in collaboration with academic and industry researchers, for quantitative high-throughput screening (qHTS) across a diverse set of cell-based and biochemical assays. The pure (>85% purity by liquid chromatography/mass spectrometry [LC/MS]) Canvass library of 346 natural products were submitted by 45 academic laboratories and companies around the world. We collected pure natural products to circumvent deconvolution and structure elucidation due to time and resource limitations. The library was formatted into 1536-well plates and evaluated in 50 qHTS (in an 11-pnt concentration series) bioassays with broad scope of disease-relevant mechanisms. The resulting data set from 50 different assays was then systematically analyzed to identify overall trends and specific natural products with interesting biological activities. Reported herein are the results of each individual qHTS and their corresponding assay protocol. National Center for Advancing Translational Sciences (NCATS), Rockville, MD National Institute of Health (NIH), Bethesda, Maryland
Cancer Cell Toxicity COV-362, OV-KATE, OV-SAHO, UWB1.289, UWB1.289-WTBRCA1, HEK-293, HPAF-II, Panc-1005, SW1088, and U-118MG-screen protocol. 1. In a 1536 well, white solid bottom tissue culture plates (Corning 7494), corresponding cells (COV-362, OV-KATE, OV-SAHO, UWB1.289, UWB1.289-WTBRCA1, HEK-293, HPAF-II, Panc-1005, SW1088, or U-118MG) were dispensed in each well at a final concentration of 1000 cells / well (6uL volume) using the Multidrop Combi (Thermo Fisher Scientific) dispenser. 2. The plates were incubated for 4 hours at 37 degrees C/5% CO2/95% Rh. 3. Compounds were pin transferred (~23nL volume) via Wako Pin-tool (Wako Automation, Richmond VA) equipped with a 1536 pin head. The assay plates were treated with compounds in an 11-pnt concentration series with a final concentration range of […] to 85uM. 4. Bortezomib was used as a single dose control (0.5mM column 4, rows 1 - 32) at a final concentration of 1.9uM and as a 16pnt titration (1mM; 1:2 dilution; 16-points; n = 2; column 3, rows 1 - 32) with final concentration range of 0.1nM - 3.8uM. 5. The assay plates were incubated for 72 hours at 37 degrees C/5% CO2/95% Rh. 6. 3uL CellTiter-Glo detection reagent was then added to the plates (columns 2 - 48, rows 1 - 32) and incubated at room temperature for additional 15min. 7. Luminescence signal was acquired via the ViewLux plate reader (PerkinElmer) using a clear filter, 2 second exposure and 2x binning settings.
% is scaled to controls: 0 for no effect and ±100 for the full control effect; potency is read from the fitted curve at half-maximal effect.

Compound	outcome	activity change, negative = cytotoxicity	Potency
CC1C(=O)C23CCC1C[C@@]21O[C@H]2C(C)(C)C=CC(=O)[C@@]23COC1=O (stereo not given in full)	inactive	–	–
O=C(O)[C@@]12COC3(O)C1CCN1CC[C@H]3[C@@H]1c1c2[nH]c2ccccc12	–	-0.181%	–
C[C@@]12C[C@@H](C[C@H]3C(=O)O[C@@H](c4ccoc4)[C@H](OC(=O)c4ccccc4)[C@@H]31)OC2=O	inactive	–	–
O=c1cc(-c2ccc(O)cc2)oc2c([C@@H]3OC(CO)[C@H](O)[C@@H](O)[C@H]3O)c(O)cc(O)c12 (stereo not given in full)	inactive	–	–
Cc1cc(O)cc2oc(C[C@H](C)O)cc(=O)c12	–	-3.7%	–
CC(C)=CCC[C@@H](C)[C@@H]1CC[C@@]2(C)C[C@H]3C(C)=CC(=O)[C@@H]3/C(C=O)=C\C[C@H]12	–	–	9.35 µM (active)
O=C(O)CC1OCc2c(O)cccc21 (stereo not given)	–	3.6%	–
C[C@@H](O)[C@H]1OC(=O)C=C2[C@]3(C)[C@H]4[C@H](OC(=O)[C@@]4(C)[C@@H](O)[C@H]4O[C@H]43)[C@H]3O[C@@]231	–	–	1.48 µM (active)
CCCCCCCCC[C@@H]1C[C@@H]2CC[C@H]3[C@@H](C(=O)OCCCCN=C(N)N)[C@@H](C)N=C(N1)N23	–	–	11.5 µM (active)
C[C@@H]1C(=O)[C@]23CC[C@H]1C[C@]21O[C@H]2C(C)(C)C=CC(=O)[C@@]23COC1=O	–	4.26%	–
CC[C@H](C)C(NC(=O)[C@@H](NC)C(C)C)C(=O)NC1C(=O)N(C)[C@@H](C(C)O)C(=O)N[C@@H](C(C)C)C(=O)N(C)[C@@H](CC(C)C)C(=O)NC(C(C)C)C(=O)N(C)[C@@H](C(C)C)C(=O)N(C)[C@@H](Cc2c[nH]c3cccc(OC)c23)C(=O)N[C@@H](C(C)C)C(=O)N[C@@H]([C@H](O)c2ccccc2)C(=O)N[C@@H](C(C)C)C(=O)O[C@@H]1C (stereo partly drawn) (H-[NMeV][ξIle][ξThr(3R)(O-yl)][NMeThr(3ξ)]V[NMeL][ξV][NMeV][NMeTrp(4-OMe)]V[Phe(3R-OH)]V; ester 3-C)	–	-3.65%	–
C/C=C/C=C/C1(O)C2C=C3C(=O)CC45C(=O)C(O)=C(C)C(=O)C4C1C1(C(=O)C(O)=C(C)C(=O)C351)C2C (stereo not given)	inactive	–	–
CO[C@@H]1[C@H](O)[C@@H](C)O[C@@H](OC[C@@H]2C(C)OC(=O)/C=C/[C@H](C)C(O[C@@H]3O[C@H](C)CC4(OC(=O)O[C@@H]4C)C3O)[C@@H](C)CC(C)C(=O)CC[C@H]3OC23)[C@@H]1OC (stereo not given in full)	–	-0.146%	–
C[C@@H]1O[C@@H](Oc2c(-c3ccc(O)cc3)oc3cc(O)cc(O)c3c2=O)[C@H](O)[C@H](O)[C@H]1O	–	-7.78%	–
C=C[C@@]1(C)CC[C@@H]([C@H](C)C(=O)/C=C/C(C)C)O1	–	1.63%	–
CCCCCCCC(=O)N[C@@H](CC(C)C)C(=O)N[C@H](C=O)CCC(=O)O (Octanoyl-Leu-Glu-aldehyde)	–	0.235%	–
CN1CC[C@]2(c3cccc4c3N[C@@H]3N(C)CC[C@]43[C@@]34CCN(C)[C@@H]3Nc3c([C@]56CCN(C)[C@H]5Nc5ccccc56)cccc34)c3ccccc3N[C@H]12	–	–	2.96 µM (active)
OCc1ccc2ocnc2c1	–	4.14%	–
C[C@H]1C[C@@H]([C@@H]2CC[C@]34O[C@H](CC[C@@]35C[C@H](C)C(=O)O5)CN24)OC1=O	inactive	–	–
C=C1C(=O)O[C@H]2C[C@H](C)[C@@H]3CC(=O)C(C)=C3[C@H](O)[C@H]12	–	–	7.43 µM (active)

Compound	outcome	activity change, negative = cytotoxicity	Potency
C=C1C[C@@]23C=CC(=O)[C@@](C)(CCC(=O)Nc4c(OC5O[C@H](CO)[C@@H](O)[C@H](O)[C@H]5O)ccc(C(=O)O)c4O)C2C[C@@H]1CC3 (stereo not given in full)	inactive	–	–
Oc1ccc([C@H]2Oc3ccc(/C=C/c4cc(O)cc(O)c4)cc3C2c2cc(O)cc(O)c2)cc1 (stereo not given in full)	–	-0.334%	–
CN1CCc2cc3c(c4c2[C@H]1[C@@H](O)c1ccccc1-4)OCO3	–	–	23.5 µM (active)
C=C(C)C(=O)O[C@H]1C[C@H](C)[C@@H](OC(C)=O)CC[C@@]2(C)O[C@@H]2[C@H]2OC(=O)C(COC(C)=O)=C12	–	–	3.72 µM (active)
COc1ccc2cc(NC(=O)C3=NO[C@H]4[C@H](O)C=C[C@@H](Cl)[C@@]4(O)C3)c(=O)oc2c1OC	–	-23.1%	–
O=C1c2c(O)cc(O)cc2O[C@@H](c2ccc(O)cc2)[C@@H]1c1c(O)cc(O)c2c(=O)cc(-c3ccc(O)c(O)c3)oc12	–	-11.4%	–
COc1ccc([C@@H]2c3cc(OC)c(OC)cc3C(=O)C(C)C2C)cc1OC (stereo not given in full)	–	-13.8%	–
CO[C@H]1/C=C/CC[C@@H](S[C@@H]2O[C@H](CO)[C@@H](O)[C@H](O)[C@H]2O)CC(=O)O[C@@H](/C(C)=C/[C@H](C)C(=O)CCCC2CC(=O)NC(=O)C2)[C@@H](C)[C@@H]1O	–	–	1.87 µM (active)
CC(O)/C=C/C1(O)C(C)(C)CC(O)CC1(C)O (stereo not given)	–	1.69%	–
CO[C@@H]1C[C@@H](C[C@H]2CC[C@H](C)[C@H]([C@@H](C)C(=O)O)O2)O[C@]2(O[C@](C)([C@H]3CC[C@@](C)([C@@H]4O[C@@H]([C@H]5O[C@](C)(O)[C@H](C)C[C@@H]5C)C[C@@H]4C)O3)C[C@H]2C)[C@@H]1C	–	–	0.296 µM (active)
CC1(C)C=Cc2c(ccc3c2OC[C@@H](c2ccc(O)cc2O)C3)O1	–	-1.08%	–
Oc1ccc(/C=C2/c3cc(O)cc(O)c3C(c3ccc(O)cc3)[C@H]2c2cc(O)cc(O)c2)cc1 (stereo not given in full)	–	-2.33%	–
C=CC(=C)CC[C@]1(C)[C@H]2C[C@H](OC(=O)C(C)CC)C=C3[C@H](OC(C)=O)O[C@H](OC(C)=O)[C@@]32[C@H](OC)C[C@@H]1C (stereo not given in full)	–	–	4.29 µM (active)
COc1ccc2oc3c(OC)c(OC)c(OC)c(OC)c3c(=O)c2c1	–	-6.97% [at 9.19 µM]	–
COC1C(O)C(OC(N)=O)C(Oc2ccc3c(O)c(NC(=O)c4ccc(O)c(CC=C(C)C)c4)c(=O)oc3c2C)OC1(C)C (stereo not given)	inactive	–	–
CC1C(=O)C23CCC1C[C@]21O[C@@H]2C(C)(C)C=CC(=O)[C@@]23COC1=O (stereo not given in full)	inactive	–	–
CCCCCCCCCC(=O)[C@@H]1C(=O)N[C@@H](CC(C)C)C(=O)N[C@H](C)C(=O)N2CCC[C@H]2C(=O)N[C@@H](C(C)C)C(=O)N[C@H]2CS[C@H]1CNC2=O (cyclo(L[dA]PV[X1]))	inactive	–	–
CC12C[C@]3(O)O[C@@H](O1)[C@]1(COC(=O)c4ccccc4)[C@@H]3CC21OC1OC(CO)C(O)C(O)C1O (stereo not given in full)	inactive	–	–
O=C(OC1Cc2c(O)cc(O)cc2OC1c1cc(O)c(O)c(O)c1)c1cc(O)c(O)c(O)c1 (stereo not given)	–	-17.8%	–
O=Cc1ccc2n1C[C@@]1(C[C@H](O)[C@@H](CO)O1)OC2	–	-0.291%	–

Reference: PubChem BioAssay (NCATS)
